Only a selection was taken, and hits are over-represented in it overall.
HT1080-NT tox – kills 2HG-producing HT-1080-NT fibrosarcoma cells; HT-1080-NT fibrosarcoma viability, CellTiter-Glo ATP luminescence, 48 h; Potency, µM (titrated, usually from 46.1 µM), inactives show top-dose activity, negative = less viability, actives largely listed as cytotoxic; actives 1.6% (n = 360,000); AID 686970;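 further: NT is the 2HG producing partner of a matched IDH1 knockdown line; potency means the concentration at half of the fitted maximal effect; 0% = DMSO-treated cells and -100% = media-only wells without cells; nearly all actives have a fitted effect of over 55% in size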
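Luminescent CellTiter-Glo readout after 48 hours of compound exposure at 37 degrees C defined viability of HT-1080-NT cells. Activity was normalized to DMSO wells and cell-free media wells; concentration-response curves were fitted and assigned curve classes.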
IL1B secr inh – inhibitors of inflammasome signaling (IL-1 beta secretion); THP-1 LPS/ATP IL-1B secretion, AlphaLISA, 16 h; active compounds read low; activity change, % at 57.5 µM; actives 4.7% (n = 360,000); AID 743279; in the data active means activity change below about -50%; inconclusive means mostly about -30% to -49%
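THP-1 cells pretreated 1 hr with compounds (up to 57.5 uM final), then stimulated with LPS (250 ng/mL final) plus ATP (1.25 mM final); secreted IL-1B measured by AlphaLISA after 16 hr, decreased signal indicating inhibition.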
DT40 TDP1 CPT – growth inhibition of DT40 Tdp1-/-;hTDP1 cells with camptothecin (screen for TDP1 inhibitors). chicken DT40 Tdp1-/-;hTDP1 cells + 20 nM CPT, ATP luminescence, 48 h. Potency, µM (titrated, usually from 46.2 µM), for the others: at the top dose activity change, negative = growth inhibition, usual class: inhibitors. actives 12% (n = 420,000). AID 686979; further: potency means the concentration at half of the fitted maximal effect; nearly all actives have a fitted effect of over 55% in size
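Cell growth measured by CellTiter-Glo luminescence after a minimum 48 h, 37 C compound exposure with 20 nM CPT in Tdp1-knockout DT40 cells stably expressing hTDP1, seeded 400/well; qHTS titration format.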
TDP1 cell noCPT – qHTS for Inhibitors of human tyrosyl-DNA phosphodiesterase 1 (TDP1): qHTS in cells in absence of CPT; Potency, µM (top dose mostly 46.2 µM), without a hit: at the highest dose activity change, negative = growth inhibition, actives largely listed as inhibitors; DT40 Tdp1-/- hTDP1 cells, no CPT, ATP luminescence, 48 h; actives 15% (n = 420,000); further: potency means the concentration at half of the fitted maximal effect; nearly all actives have a fitted effect of over 55% in size
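DT40 Tdp1-/-;hTDP1 cells, no CPT (DMSO vehicle only), 400 cells/well; compounds pin-transferred; ≥48 hr, 37 °C; CellTiter-Glo 30 min RT dark, luminescence read.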
HT1080 IDH1KD tx – kills HT-1080 cells with IDH1 knockdown | HT-1080 IDH1 knockdown viability, ATP luminescence, 48 h | Potency, µM (series often up to 46.1 µM), without a hit: at the highest dose activity, negative = toxicity, hits mostly cytotoxic | actives 2% (n = 360,000) | AID 686971;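 further: potency means the concentration at half of the fitted maximal effect; 0% = DMSO wells and -100% = cell-free medium wells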
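IDH1KD HT-1080 cells, 750/well, RPMI + 5% FBS; compound pinned after 2 h settling; 48 h, 37 °C; CellTiter-Glo luminescence; % activity normalised to DMSO and no-cell wells; curves fitted, classed by r2 and efficacy.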
12-LOX inh – blocks human arachidonate 12S-lipoxygenase; purified 12hLO, xylenol orange hydroperoxide absorbance; Potency, µM (doses to about 108 µM), for the others: top-dose activity change, negative = inhibition, most hits filed as inhibitors; actives 1.1% (n = 580,000); AID 1671190; further: potency means the concentration at half of the fitted maximal effect
Target sequence (P18054 whole entry, looked up): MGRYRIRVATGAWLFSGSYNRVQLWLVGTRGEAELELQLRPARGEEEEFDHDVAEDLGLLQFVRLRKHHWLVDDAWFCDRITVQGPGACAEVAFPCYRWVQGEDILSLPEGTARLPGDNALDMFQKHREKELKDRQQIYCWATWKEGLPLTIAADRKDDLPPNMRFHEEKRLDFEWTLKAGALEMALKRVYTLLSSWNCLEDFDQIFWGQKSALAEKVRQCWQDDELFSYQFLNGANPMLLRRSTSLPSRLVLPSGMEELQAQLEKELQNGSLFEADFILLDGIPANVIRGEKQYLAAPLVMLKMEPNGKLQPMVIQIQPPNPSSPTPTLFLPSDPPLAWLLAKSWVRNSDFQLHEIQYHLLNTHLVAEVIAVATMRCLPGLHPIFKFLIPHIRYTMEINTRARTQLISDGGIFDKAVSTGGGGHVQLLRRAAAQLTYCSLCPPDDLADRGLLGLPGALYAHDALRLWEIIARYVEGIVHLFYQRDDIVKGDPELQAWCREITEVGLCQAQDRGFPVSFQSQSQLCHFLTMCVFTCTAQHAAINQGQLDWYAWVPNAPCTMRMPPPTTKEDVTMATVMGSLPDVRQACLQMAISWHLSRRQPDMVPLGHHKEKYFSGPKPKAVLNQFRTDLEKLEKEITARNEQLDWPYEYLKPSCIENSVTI
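Hydroperoxide product was detected by ferrous iron/xylenol orange as the 573 to 405 nm absorbance ratio. Arachidonic acid at 40 uM (final) was turned over for 30 min at room temperature by 150 nM human 12hLO, pH 7.0 Hepes buffer, after 15 min compound preincubation.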
* hit, by the source's call; ? = inconclusive; . = no result given; [ ] = another dose, or the depositor's remark. Unless noted, the call rests on the fitted dose curve; in most records, active means well fitted curve in the direction sought with a large enough effect; inconclusive means small, poorly fitted or top-dose-only effect, or another doubt; inactive means no such curve, though single readings can be large; an effect the other way counts as inactive or inconclusive. Unless noted, on the % scale 0 is the no-effect control and ±100 the full control effect.

SMILES	HT1080-NT tox	IL1B secr inh	DT40 TDP1 CPT	TDP1 cell noCPT	HT1080 IDH1KD tx	12-LOX inh
Cc1ccc(OCCCN)cc1	.	.	.	.	.	20%
CCCCCCOC(=O)C(C#N)c1nc2ccccc2nc1N1CCN(CC)CC1 (stereo unspecified)	16µM*	?	?	21µM*	23µM*	?
COc1ccc(OC)c(NC(=O)c2oc3c(c2C)C(O)CC(C)(C)C3)c1 (stereo unspecified)	6%	-4	15µM*	?	0%	480%
CCCN1CCS(=O)(=O)N(Cc2cn(Cc3ccc(Cl)cc3)nn2)C(C(=O)OC)C1 (stereo unspecified)	.	.	.	.	.	-45%
Cc1cccn2c(=O)c3cc(C(=O)NCC4CCCO4)c(=N)n(Cc4cccnc4)c3nc12 (stereo unspecified)	13%	-11	18µM*	26µM*	11%	0%
O=C(N/N=C/c1ccccc1[N+](=O)[O-])c1ccc2nc[nH]c2c1	6%	-16	1%	-14%	16%	0%
O=C(CC1COCCN1)N(CCc1c[nH]c2ccccc12)C1CCCCC1 (stereo unspecified)	.	.	.	.	.	8%
COc1ccc(N2CCN(C(=O)CCNS(=O)(=O)c3ccc(C)cc3)CC2)cc1	0%	0	?	?	-4%	-15%
CC(Sc1nc2ccccc2c(=O)n1C)C(=O)NC1CCCCC1C (stereo unspecified)	-3%	-4	4.1µM*	2.3µM*	-7%	.
CCCCCCn1c2c(c(=N)c3c1CCC3)CCC2	1.6µM*	?	0.41µM*	0.26µM*	1.6µM*	-10%
CCc1nc2c(OCc3ccccc3)cccn2c1N(C)C(=O)COc1ccccc1	0%	14	23µM*	?	-14%	-3%
O=C(Cc1cccs1)N1CC2CC(C1)[C@H]1CCCC(=O)N1C2 (stereo partly specified)	.	.	.	.	.	23%
O=C1CSC(=S)N1/N=C/c1c(F)cccc1F	9%	16	?	-9%	0%	28µM*
O=C(Nc1nnc(CCc2ccccc2)s1)c1ccccc1F	2%	-3	-13%	-17%	4%	-14%
COc1ccc(OCC(=O)NCc2ccc3c(c2)CCN3C(=O)c2cccc(C)c2)cc1	.	.	1.8µM*	1.8µM*	.	-5%
Cc1nn(CC(=O)N/N=C/c2cccs2)c(C)c1[N+](=O)[O-]	8%	-24	3%	-28%	3%	49%
O=C(Nc1ccc(Cl)cc1)NN1CCCCCC1	-3%	-16	3%	-18%	-10%	?
O=C(NC1CCCCC1)N[C@H]1[C@H](O)[C@@H](N2CCCCC2)[C@@H]2OC[C@H]1O2	.	.	.	.	.	2%[176 µM]
Cc1ccc(-c2cnc(CCC(=O)N3CCC(CN4CCOCC4)CC3)o2)cc1C	.	.	.	.	.	3%
CCN(CC(=O)NCc1ccc(Cl)cc1)C(=O)CSc1cc(C)ccc1C	-14%	-58*	?	?	-1%	?
COc1ccc(C2=C(C)C(=O)N(Cc3ccc(C(=O)Nc4cccc(F)c4)cc3)S2(=O)=O)cc1	.	.	21µM*	23µM*	.	-2%
O=C1[C@@H]2C[C@@H](CN2C2COC2)Oc2ccccc2N1Cc1ccccn1	.	.	.	.	.	36%[176 µM]
CN(C)c1ccc(CN2CCC(Oc3ccc(Cl)cc3)(C(=O)O)CC2)cn1	.	.	.	.	.	8%
O=C(CNC(=O)c1cc(Cl)cc([N+](=O)[O-])c1)OCC(=O)N1CCCCC1	-1%	-74*	-18%	0%	-8%	2%
Cc1ccc(CNC(=O)c2cc(-c3ccccc3C)nn2CC2CC(c3cccnc3)=NO2)cc1 (stereo unspecified)	4%	-5	?	21µM*	4%	?
SMILES	HT1080-NT tox	IL1B secr inh	DT40 TDP1 CPT	TDP1 cell noCPT	HT1080 IDH1KD tx	12-LOX inh
CC(=C/c1ccccc1)/C=N/NC(=O)c1nnn(-c2nonc2N)c1CN1CCC(C)CC1	0%	-11	?	18µM*	-2%	12%
COc1ccc(C)cc1NC(=O)Cn1cc(S(=O)(=O)N2CCC(C)CC2)c2ccccc2c1=O	.	.	-20%	?	.	-11%
CC(NS(=O)(=O)c1ccc2c(c1)CCN2C(=O)CCCC(=O)O)c1ccccc1 (stereo unspecified)	.	.	3%	-7%	.	-21%
CNC(=O)[C@@H]1CN(S(C)(=O)=O)C[C@H]1COC	.	.	.	.	.	0%
COc1ccc(-c2cn(-c3ccc(Cl)cc3)c3[n+]2CCCCC3)cc1	-25%	?	2.3µM*	2.6µM*	-24%	59%
COc1ccccc1C1C=C(c2ccc(F)cc2)Nc2nc(-c3ccc(Cl)cc3)nn21 (stereo unspecified)	.	.	21µM*	16µM*	.	0%
CC(C)(C)[C@@H]1COC(=O)[C@@H](Cc2ccc(F)cc2)CC/C=C\C[C@@H](CC(=O)N(CCO)Cc2ccccc2)C(=O)N1	0%	-18	23µM*	?	0%	9%
O=C(Nc1ccccc1C(=O)O)c1ccc(NC(=O)c2ccc(Br)o2)cc1	4%	42	?	?	?	0%
Cc1ccc(-c2nc(-c3cc4cccc(OCc5ccc(F)cc5)c4oc3=O)no2)cc1	.	.	?	18µM*	.	-10%
O=C1C=C(N2CCOCC2)c2ccccc2C1=O	6.5µM*	-103*	2.6µM*	2.3µM*	4.6µM*	-25%
CC(C)NC(=O)C1(C)CCN1C(=O)Cc1ccc(-c2ccccc2)cc1 (stereo unspecified)	?	-1	16µM*	13µM*	?	2%
